# High-throughput results: PubChem BioAssay, National Center for Advancing Translational Sciences (NCATS)
# Hits are enriched below; roughly 8.8% of the tested compounds scored in any of these assays.
# KB-3-1 tox – qHTS assay for MDR1-selective chemotherapeutics: Primary screen using the parental adenocarcinoma cell KB-3-1 | Potency, µM (doses to about 46.1 µM), most hits filed as cytotoxic | 400,000 tested, 1.4% active | KB-3-1 viability, CellTiter-Glo ATP luminescence, 72 h | AID 1347075, 2019; note: potency is the fitted concentration of half-maximal effect; nearly all actives have a fitted effect of over 60% in size
#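 Parental KB-3-1 adenocarcinoma cells in phenol-red-free DMEM with 10% FBS were pin-treated with compounds at several concentrations, incubated 72 h at 37 °C, and viability read by CellTiter-Glo luminescence; concentration-effect curves were fitted after normalization.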
# IL1B secr inh – qHTS for Inhibitors of Inflammasome Signaling: IL-1-beta AlphaLISA Primary Screen; 360,000 tested, 4.7% active; activity change, % at 57.5 µM; THP-1 LPS/ATP IL-1B secretion, AlphaLISA, 16 h; stronger effect = lower value; AID 743279, 2014; in the data active = activity change below about -50%; inconclusive = mostly about -30% to -49%
#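 THP-1 cells pretreated 1 hr with compounds (up to 57.5 uM final), then stimulated with LPS (250 ng/mL final) plus ATP (1.25 mM final); secreted IL-1B measured by AlphaLISA after 16 hr, decreased signal indicating inhibition.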
# HT1080 IDH1KD tx – qHTS for induction of synthetic lethality in tumor cells producing 2HG: qHTS for the HT-1080-IDH1KD cell line | HT-1080 IDH1 knockdown viability, ATP luminescence, 48 h | Potency, µM (doses to about 46.1 µM), inactives show at the top dose activity, negative = toxicity, hits mostly cytotoxic | 360,000 tested, 2% active;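 note: potency is the fitted concentration of half-maximal effect; 0% = DMSO wells and -100% = cell-free medium wells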
#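 Assay cells: HT-1080 with IDH1 knockdown, 750 per well, RPMI/5% FBS. Exposure: 48 h at 37 °C following 2 h pre-incubation. Read: CellTiter-Glo luminescence; fitted concentration-response, curve class assigned.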
# KB-V1 cytotox – qHTS assay for MDR1-selective chemotherapeutics: Primary screen using the drug-selected MDR subline cells KB-V1; KB-V1 MDR cells viability, CellTiter-Glo, 72 h; Potency, µM (titrated, usually from 46.1 µM), usual class: cytotoxic; 400,000 tested, 3.4% active; note: potency is the fitted concentration of half-maximal effect; nearly all actives have a fitted effect of over 60% in size
#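 Following 72 h at 37 degrees C with compound, KB-V1 cell viability was read by CellTiter-Glo luminescence, medium being phenol-red-free DMEM plus 10% FBS; concentration-response parameters came from normalized, curve-fitted qHTS data.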
# HT1080NT lethal – qHTS for induction of synthetic lethality in tumor cells producing 2HG: qHTS for the HT-1080-NT fibrosarcoma cell line; AID 686970, 2013; 360,000 tested, 1.6% active; Potency, µM (top dose mostly 46.1 µM), for inactives: at the highest dose activity, negative = less viability, most hits filed as cytotoxic; HT-1080-NT fibrosarcoma viability, CellTiter-Glo ATP luminescence, 48 h;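 note: NT is the 2HG producing partner of a matched IDH1 knockdown line; potency is the fitted concentration of half-maximal effect; 0% = DMSO-treated cells and -100% = media-only wells without cells; nearly all actives have a fitted effect of over 55% in size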
#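 Luminescent CellTiter-Glo readout after 48 hours of compound exposure at 37 degrees C defined viability of HT-1080-NT cells. Activity was normalized to DMSO wells and cell-free media wells; concentration-response curves were fitted and assigned curve classes.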
# * hit, by the source's call; i = inactive; ? = inconclusive; nt = no result shown; + = active, no number; [ ] = dose if it differs, or a comment. Unless noted, calls come from the whole dose curve; as a rule, active = well fitted curve in the direction sought with a large enough effect; inconclusive = small, poorly fitted or top-dose-only effect, or another doubt; inactive = no such curve, though single readings can be large; an effect the other way counts as inactive or inconclusive. Unless noted, % is set by controls: 0 for no effect and ±100 for the full control effect.
SMILES,KB-3-1 tox,IL1B secr inh,HT1080 IDH1KD tx,KB-V1 cytotox,HT1080NT lethal
O=[N+]([O-])c1ccc(NN=C(Oc2ccccc2)c2ccc([N+](=O)[O-])cc2)cc1,?,?,0%,i,1%
COc1ccc(NC(=O)NCCCN2CCc3ccccc3C2)cc1,i,-12,-1%,i,-9%
Cc1ccc2c(c1)nnn2C1CCN(C(=O)Nc2ccccc2C)CC1,i,-57*,15%,i,7%
CN(C)c1nc(C(=O)Nc2ccccc2)nc(N(C)C)n1,i,7,-3%,i,-3%
Cc1cc2nc(CCN(C(=S)NCC(C)C)C3CCCC3)[nH]c2cc1C,i,-66*,?,16µM*,?
Cc1cccc(N2CCN(C(=O)CCS(=O)(=O)c3ccc4c(c3)CC(=O)N4C)CC2C)c1 (stereo not given),i,nt,nt,i,nt
O=C(CCS(=O)(=O)c1ccc(Br)s1)Nc1c(F)cccc1F,i,nt,nt,i,nt
COc1cccc(-c2nc(CS(=O)(=O)CC(=O)Nc3c(C)cc(C)cc3C)c(C)o2)c1,i,nt,nt,i,nt
Cc1ccc(C(=O)NS(=O)(=O)c2ccc(C)cc2)cc1,i,14,-3%,i,-5%
CCOC1=C2CN(S(=O)(=O)c3ccc(C)cc3)C(c3ccc(CC)cc3)CC2N(S(=O)(=O)c2ccc(C)cc2)C(c2ccc(CC)cc2)C1 (stereo not given),1µM*,9,9%,i,17%
CN1C2CCC1/C(=C\c1ccccc1F)C(=O)/C2=C/c1ccccc1F,?,-101*,12µM*,13µM*,?
COc1cccc(/C=N/NC(=O)c2nc(-c3ccccc3)cc(-c3ccccc3)n2)c1,i,?,-2%,?,-1%
COc1cccc(Cn2c(C(C)n3c(-c4cnccn4)nc4ccccc43)nc3ccccc32)c1 (stereo not given),?,?,15µM*,16µM*,?
O=S(=O)(Nc1ccccc1N1CCOCC1)c1ccc(Cl)cc1,i,53,11%,?,-7%
Cc1cccc(C)c1C(O)c1ncc(-c2ccccc2Cl)[nH]1 (stereo not given),i,-9,-9%,i,-3%
CC(=O)c1c(C)oc2ccc(N(C(=O)c3ccncc3)S(=O)(=O)c3ccc(C)cc3C)cc12,?,nt,nt,23µM*,nt
COc1ccc(C2=NOC(C(=O)Nc3ccc(C(C)=O)cc3)C2)cc1OC (stereo not given),i,-13,-9%,15µM*,6%
COC(=O)C1=C(C)N(CCCC(=O)O)C(=O)NC1c1ccccc1OS(=O)(=O)c1ccccc1[N+](=O)[O-] (stereo not given),i,50,-2%,i,0%
CCOC(=O)C1=C(CCl)NC(=O)NC1c1ccc2c(c1)OCO2 (stereo not given),?,-100*,?,i,?
CCOc1ccc2nc(NC(=O)c3nc(SC(C)C)ncc3Cl)sc2c1,i,nt,nt,?,nt
C=CCn1c(=O)n2ncnc2c2c3c(sc21)CCCC3,i,0,7%,15µM*,0%
CC1(C(=O)Nc2cccc(Oc3ccccc3)c2)Cc2c(-c3ccc4c(c3)OCO4)ccnc2O1 (stereo not given),4.6µM*,80,?,5.8µM*,?
CN1CCCCC1(C)C(=O)NCc1ccc(C(C)(C)C)cc1 (stereo not given),i,-5,-3%,i,-2%
CCOc1ccc2ccccc2c1C(=O)N1CCN(c2ccccc2)CC1,23µM*,22,7.9µM*,4.1µM*,?
CCC(=O)c1ccc(OCc2ccc(C(=O)OC)cc2)c(OC)c1,i,-14,0%,?,5%
SMILES,KB-3-1 tox,IL1B secr inh,HT1080 IDH1KD tx,KB-V1 cytotox,HT1080NT lethal
O=S(=O)(c1ccc(N2CCOCC2)c(Cl)c1)N1CCOCC1,i,18,-11%,i,0%
CCN(CC)c1ccc(CNc2nc3ccccc3n2CCN2CCOCC2)cc1,i,-76*,-24%,i,-11%
Fc1ccc(NC(=S)NCc2cccs2)cc1,?,70,-2%,18µM*,-5%
Cc1ccc(NS(=O)(=O)Cc2ccccc2)cc1Cl,i,-86*,-4%,i,-12%
Nn1cnnc1N/N=C/c1ccc(Cl)c([N+](=O)[O-])c1,i,-15,21µM*,?,?
COc1ccc2cc3cc(C(=O)NCc4cccs4)oc3nc2c1,4.6µM*,-54*,?,?,?
COc1ccc2c(Cl)c(C(=O)NCCCn3ccnc3)sc2c1Cl,i,-10,-25%,i,-8%
Cc1cccc2nc(CSc3nc4ccccc4[nH]3)cn12,i,-66*,-1%,i,4%
CC12CCC(C(=O)NCCCN3CCOCC3)(C(Br)C1=O)C2(C)C (stereo not given),i,nt,18%,i,1%
NC(=O)c1nn(Cc2ccccc2)c(=O)c2ccccc12,i,23,-11%,?,-5%
CSc1cccc(NC(=O)C2(S(=O)(=O)c3ccc(C)cc3)CC2)c1,i,-9,0%,i,21%
O=c1c2cc(NC(=S)NC3CCCC3)ccc2nc2n1CCCCC2,i,-19,1%,21µM*,-7%
COc1ccc(N(C(=O)CNC(=O)c2ccco2)C(C(=O)NCC2CCCO2)c2ccccc2)cc1 (stereo not given),i,13,12%,i,6%
CCOc1cccc(C(=O)Nc2ccc(N3CCCC3)cc2)c1,?,-29,-24%,i,-7%
CN(C)CCNc1ccc(CO)c2sc3ccc(O)cc3c(=O)c12,?,-100*,16µM*,?,?
CC(NC(=O)Cn1ccsc1=N)C12CC3CC(CC(C3)C1)C2 (stereo not given),i,-59*,-22%,i,?
Cc1ccc(NC(=O)Cc2nc(COC(=O)c3c(F)cccc3Cl)cs2)cc1,i,-59*,?,i,?
O=[N+]([O-])c1ccc(CNCc2cc(Cl)ccc2O)cc1,?,-17,-3%,i,0%
COc1ccc(CNC(=O)c2c(O)c3cccc4c3n(c2=O)CCC4)cc1,i,11,3%,15µM*,11%
CNC(=S)/N=C(\Nc1ccc(C)cc1)c1ccccc1,i,nt,17%,i,1%
Cc1scc(C(=O)N2CCN(S(C)(=O)=O)CC2)c1-c1ccccc1,i,7,-10%,23µM*,4%
CC(=O)Nc1ccc(S(=O)(=O)Nc2cccc3cccnc23)cc1,i,54,-12%,?,5%
Cc1ccc(-n2nc(C)c(NC(=O)CCl)c2C)cc1C,9.2µM*,-104*,?,16µM*,?
c1ccc2c(c1)nc(N1CCCCC1)c1ccccc12,i,nt,-17%,i,-12%
